# The supplement of paper PMC10338343
# ± gives the standard deviation.
# Tests used:
# [1] = tested on: MILI (PIWIL2) piRISC loaded with L1MC piRNA (26 nt); experiment: pre-steady-state target cleavage rate (min^-1); guide: L1MC piRNA 5'p-UAACUAAAUACUAUGCAAGCUGUAGG; higher = faster piRNA-guided slicing of the target;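 note: 1 nM active piRISC with 0.1 nM target library at 33 °C single turnover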
# Summary of the method: (§1)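 The pre-steady-state cleavage rate was derived from a burst-and-steady-state fit of Cleave-'n-Seq data. For these assays, 1 nM active affinity-purified piRISC loaded with a single synthetic guide was mixed with […] a transcribed, DNA-blocked target RNA library in HEPES–potassium acetate buffer at 33 °C, with or without 500 nM GTSF1 partner protein, for 0–8 or 0–960 min. Sequencing counts of uncleaved targets were normalised to depth and to weakly complementary targets, and k3 was capped at 0.0001 min^-1 after three trials were pooled.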
# [2] = tested on: EfPiwi piRISC loaded with L1MC piRNA (26 nt); experiment: pre-steady-state target cleavage rate (min^-1); auxiliary factor: 500 nM Ephydatia muelleri Gtsf1; guide: L1MC piRNA 5'p-UAACUAAAUACUAUGCAAGCUGUAGG; MIWI and MILI are mouse PIWI proteins and EfPiwi is from a freshwater sponge; tags in brackets are library labels; higher = faster piRNA-guided slicing of the target
# Summary of the method: as §1
# [3] = auxiliary factor: 500 nM mouse GTSF1
# [4] = auxiliary factor: none (no GTSF1)
Sequence,"pre-steady-state target cleavage rate [1, 3]","pre-steady-state target cleavage rate [1, 4]",pre-steady-state target cleavage rate [2]
UCCUGGUACAGCUUGCAUAGUAUUUAGUCA,0.159 ± 0.032,0.00633 ± 0.0029,0.00545 ± 0.0021
UCCUGGAUCUGCUUGCAUAGUAUUUUGUUA,0.092 ± 0.015,0.00429 ± 0.0026,0.0153 ± 0.0053
UCCUGGUACAACUUGCAUAGUAUUUAGUUA,0.273 ± 0.023,0.012 ± 0.0031,0.017 ± 0.0059
UCCUGGAACAGCUUGCAUAGUAUGUUAGUUA,0.243 ± 0.046,0.0048 ± 0.0027,0.00812 ± 0.0028
UCCUGGAUGUCCUGGCAUAGUAUUUAGUUA,0.066 ± 0.013,0.00414 ± 0.0026,0.0055 ± 0.0047
UCCUGGAUGAGCUUGCAUAGUAUUUAGAUA,0.135 ± 0.031,0.00291 ± 0.0024,0.00326 ± 0.0019
UCCUCCUACAGCUUGCAUAGUAUUCUAGUUA,0.316 ± 0.039,0.00537 ± 0.0026,0.00344 ± 0.0019
UCCUGGAACAGCAUGCAUAGUAUUAAGUUA,0.219 ± 0.027,0.00548 ± 0.0019,0.00499 ± 0.0017
UCCUGGAUCAGCUUGCAUAGUCUUUAGUUA,0.191 ± 0.011,0.00789 ± 0.0024,0.0204 ± 0.0053
UCCUGGAUCAGCUGGCAUAGUAUUUAGUUA,0.253 ± 0.023,0.00736 ± 0.0024,0.0104 ± 0.0026
UCCUCCUACAGCUUGCAUAGUAUUUAAGUUA,0.214 ± 0.022,0.00686 ± 0.0024,0.00943 ± 0.0038
UCCUGGAUGAGCUUGGAUAGUAAUUAGUUA,0.1 ± 0.02,0.00311 ± 0.0026,0.00302 ± 0.0021
UCCUCCAACAGCUUGCAUAGUUUUUAGUUA,0.0522 ± 0.0087,0.00502 ± 0.0021,0.0119 ± 0.0041
UCCUCCUACUGCUUGCAUACUAUUUAGUUA,0.0694 ± 0.011,0.00355 ± 0.0019,0.0106 ± 0.0044
UCCUGGAUGAGCAUUGCAUAGUAUUUAGUUA,0.212 ± 0.022,0.0105 ± 0.0025,0.008 ± 0.0029
UCCUGCUACAGCUUGCUUAGUAUUUAGUAA,0.119 ± 0.015,0.00316 ± 0.0023,0.00437 ± 0.0017
UCCUCCUACAGCUUGCUUAGUAUAUAGUUA,0.271 ± 0.024,0.00356 ± 0.0021,0.0127 ± 0.0069
UCCUGGAACAGCUUGUCAUAGUAUUUAGUUA,0.2 ± 0.014,0.00365 ± 0.0033,0.0277 ± 0.0088
UCCUCCAUACAGCUUGCAUAGUAUUUAGUUA,0.171 ± 0.021,0.00652 ± 0.002,0.00733 ± 0.0027
